D1 ag = human D1 receptor agonism | P21728 | HEK293 T-REx D1 cells, calcium flux, agonist mode | activation, % at 2 µM | 360,000 compounds, 1% hits; in the data active = activation above about 30%
Target sequence (P21728 whole entry, looked up): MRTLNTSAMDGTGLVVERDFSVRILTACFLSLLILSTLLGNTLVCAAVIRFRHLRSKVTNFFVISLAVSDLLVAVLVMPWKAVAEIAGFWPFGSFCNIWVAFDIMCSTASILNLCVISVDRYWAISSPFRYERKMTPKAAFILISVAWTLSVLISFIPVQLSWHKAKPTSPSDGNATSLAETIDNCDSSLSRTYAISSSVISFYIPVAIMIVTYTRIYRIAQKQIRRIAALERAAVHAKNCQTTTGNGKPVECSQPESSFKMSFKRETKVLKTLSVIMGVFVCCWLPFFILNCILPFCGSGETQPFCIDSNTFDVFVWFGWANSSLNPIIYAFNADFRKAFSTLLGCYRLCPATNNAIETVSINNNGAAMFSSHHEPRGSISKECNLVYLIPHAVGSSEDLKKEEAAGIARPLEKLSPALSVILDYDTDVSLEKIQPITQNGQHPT
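Agonism was scored from calcium flux recorded over 180 s (1 read/s) after pintool compound addition, following a 10-cycle baseline. Cells were inducible force-coupled HEK293 TREx D1, plated overnight at 30 C and loaded with no-wash calcium dye.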
D1 PAM = human D1 dopamine receptor positive modulation | potentiation, % at 10 µM | P21728 | 360,000 compounds, 0.036% hits | HEK293 TREx D1 cells, calcium flux, dopamine EC20 potentiation; in the data active = potentiation above about 30%
D3 ag = D3 dopamine receptor (human) agonism | P35462 | D3R DiscoveRx beta-arrestin cells, luminescence, 90 min | max activation, % | 410,000 compounds, 0.58% hits | AID 652048; in the data active = max activation above about 30%
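Cells at 1500/well, incubated overnight, then treated with pinned compounds (dopamine as control) for 90 min at 37 degrees C. DiscoveRx reagent added for 30 - 60 minutes at room temperature; luminescence read.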
D1 antag = antagonists of human D1 dopamine receptor | P21728 | HEK293 TREx D1 cells, calcium flux, dopamine EC80; hits give low values | activity change, negative = inhibition, % at 10 µM | 360,000 compounds, 3.2% hits; in the data active = activity change below about -30%
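Calcium flux readout: force-coupled, inducible Hek293 Trex D1 line, cells induced overnight at 30 C with tetracycline, dye-loaded 30–90 min at RT. Antagonism scored against EC80 dopamine challenge given 180 s after compound.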
DRD3 antagonist = antagonists of human D3 dopamine receptor; P35462; D3R cells, DiscoveRx beta-arrestin luminescence, antagonist mode; hits give low values; max response, negative = inhibition, %; 360,000 compounds, 2.5% hits; in the data active = max response below about -50%
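Cells plated overnight at 1500 cells/well, then exposed to library compounds with dopamine controls for 90 minutes at 37 degrees C. DiscoveRx reagent added for 30–60 minutes at room temperature; luminescence read, quantitative HTS format.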
Each line names hits and unclear results; the compound was inactive in the other large screens. Rows were chosen to be rich in hits. Some 6% of all compounds tested hit in one or more screens of this group.

COC(=O)C1=CN(c2cccc(C)c2)C=C(C(=O)OC)C1c1cc(OC)c(O)c([N+](=O)[O-])c1	DRD3 antagonist -84.3
CCN1C(=O)[C@H]2[C@@H](c3ccc(C)cc3)N3C(=O)N(c4ccccc4)C(=O)[C@@]3(Cc3ccccc3)[C@H]2C1=O	none
CCCCOC(=O)c1ccc(Nc2ncnc3nc[nH]c23)cc1	none
COCCCNCCCCOc1ccc(Br)cc1C	D1 ag 37, D1 antag -35, DRD3 antagonist -97
Cc1cc(S(=O)(=O)C(CNC(=O)c2ccc(OC(C)C)cc2)c2cccs2)ccc1F (stereo not drawn)	D1 antag -73.7 (no result: DRD3 antagonist)
CCOc1ccc(N2C(=O)C3=C(C(c4ccc(Cl)cc4)=NCCN3)C2c2cccnc2)cc1 (stereo not drawn)	D1 antag -47
N#C/C(=C/c1ccc(N2CCOCC2)o1)C(=O)NC1CCCCC1	D1 ag 113.3
CCOc1cccc2sc(N(Cc3cccnc3)C(=O)c3ccco3)nc12	none (no result: D1 antag, DRD3 antagonist)
Cc1ccc(S(=O)(=O)N2CCCCC2)cc1NC(=O)COC(=O)C1CC2C=CC1C2 (stereo not drawn)	none
CC1=NN(C(=S)Nc2ccccc2)C(C)(C)C1	none
N/C(=N\OC(=O)Cc1cccs1)c1ccccc1	D1 antag -38
FC(F)(F)c1cc(-c2cccs2)nc(N2CCOCC2)n1	DRD3 antagonist -58
CC1=C(C(=O)Nc2ccccc2)C(c2ccco2)C(C#N)=C(SCC(=O)OC(C)C)N1 (stereo not drawn)	D3 ag 58
COc1cccc(C(=O)Nc2ccccc2-c2nnc(-c3ccc(C(C)(C)C)cc3)o2)c1	none (no result: DRD3 antagonist)
COc1ccc(NC(=S)N(CCCN2CCOCC2)Cc2ccco2)cc1	none
S=c1[nH]nc(C2CCCCC2)n1/N=C/c1cccc(Cl)c1Cl	none
Cn1nnnc1SCC(=O)NC(=O)Cc1ccccc1	D1 antag -44.0, DRD3 antagonist inconclusive
COCCN(C(=S)Nc1ccccc1OC)C1CCN(C(C)=O)CC1	D1 antag -34.6
COc1ccc(C(=O)NCCCN=C2NS(=O)(=O)c3ccccc32)cc1	DRD3 antagonist -75
CCCc1nnc(NC(=O)Cn2c(=O)oc3ccccc32)s1	none
O=C(O)c1cc(N=Nc2c(O)ccc3ccccc23)cc(C(=O)O)c1	none
O=S(=O)(NCC1CCCO1)c1cc(Cl)ccc1Cl (stereo not drawn)	none
Cc1cc(NC(=O)Cn2c(=O)nc(-c3ccccc3F)c3cc(Cl)ccc32)ccc1Br	none (no result: DRD3 antagonist)
Cc1cc(/C=N/Nc2ccc([N+](=O)[O-])cn2)c(C)n1-c1ccccc1	DRD3 antagonist inconclusive (no result: D1 antag)
COc1ccc(C(CNC(=O)COc2ccccc2)N2CCCCC2)cc1 (stereo not drawn)	DRD3 antagonist -116
Cc1ccc(Sc2cc(C(=O)NCCCN(C)C)c3ccccc3n2)cc1	D1 ag 34.0
O=C1N=C(N2C=CC(=C3C=CNC=C3)C=C2)/C(=C/N=NC(=O)c2ccccc2O)S1	none
COc1cc(C)nc(NCc2ccccc2)n1	none
CCCCNC(=O)CCC(=O)Nc1ccc2nc(N3CCOCC3)cc(C)c2c1	none
CCCCn1nnnc1SCC(=O)NCc1ccco1	D1 antag -33
COc1ccc(CNC(=O)Cn2nc(C(F)(F)F)c(Br)c2C)cc1	none
COc1ccc(C(NC(=O)C2CCCCC2)c2c(O)ccc3ccccc23)cc1 (stereo not drawn)	D1 antag -46
CC(C)(C)c1ccc(C(=O)N2CCCC(c3nc4c(nnn4Cc4cccc(F)c4)c(=O)[nH]3)C2)cc1 (stereo not drawn)	none (no result: DRD3 antagonist)
Cc1ccc2[nH]c3c(N4CCc5ccccc5C4)ncnc3c2c1	D1 antag -61
Cc1noc(/C=C/c2cccs2)c1S(=O)(=O)N1CCC(C(=O)Nc2ccc(F)c(Cl)c2)CC1	none (no result: DRD3 antagonist)
CCN(CCCNC(=O)Cn1ncc2c(=O)oc3ccccc3c21)c1cccc(C)c1	D1 antag -37
O=[N+]([O-])c1ccc(N2CCCCC2)s1	none
CCN(CC)c1ccc(C2C(C(=O)OC)=C(C)NC(C)=C2C(=O)OC)cc1	DRD3 antagonist -51
COc1ccc(N2CCN(CCOc3ccc4c(C)cc(=O)oc4c3)CC2)cc1	DRD3 antagonist -50.9

Compound activity deposited in PubChem BioAssay by National Center for Advancing Translational Sciences (NCATS).
